mHTT-CaM PPI inh – mutant huntingtin-calmodulin interaction inhibitors – biochemical, AlphaScreen, primary screen | AlphaScreen His-mHTT/GST-CaM binding, luminescence | actives 3.6% (n = 190,000) | inhibition, % at 15 µM;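 further: 0% = both proteins with DMSO and 100% = one protein alone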
Target sequence (P42858 whole entry, looked up, stated change not applied): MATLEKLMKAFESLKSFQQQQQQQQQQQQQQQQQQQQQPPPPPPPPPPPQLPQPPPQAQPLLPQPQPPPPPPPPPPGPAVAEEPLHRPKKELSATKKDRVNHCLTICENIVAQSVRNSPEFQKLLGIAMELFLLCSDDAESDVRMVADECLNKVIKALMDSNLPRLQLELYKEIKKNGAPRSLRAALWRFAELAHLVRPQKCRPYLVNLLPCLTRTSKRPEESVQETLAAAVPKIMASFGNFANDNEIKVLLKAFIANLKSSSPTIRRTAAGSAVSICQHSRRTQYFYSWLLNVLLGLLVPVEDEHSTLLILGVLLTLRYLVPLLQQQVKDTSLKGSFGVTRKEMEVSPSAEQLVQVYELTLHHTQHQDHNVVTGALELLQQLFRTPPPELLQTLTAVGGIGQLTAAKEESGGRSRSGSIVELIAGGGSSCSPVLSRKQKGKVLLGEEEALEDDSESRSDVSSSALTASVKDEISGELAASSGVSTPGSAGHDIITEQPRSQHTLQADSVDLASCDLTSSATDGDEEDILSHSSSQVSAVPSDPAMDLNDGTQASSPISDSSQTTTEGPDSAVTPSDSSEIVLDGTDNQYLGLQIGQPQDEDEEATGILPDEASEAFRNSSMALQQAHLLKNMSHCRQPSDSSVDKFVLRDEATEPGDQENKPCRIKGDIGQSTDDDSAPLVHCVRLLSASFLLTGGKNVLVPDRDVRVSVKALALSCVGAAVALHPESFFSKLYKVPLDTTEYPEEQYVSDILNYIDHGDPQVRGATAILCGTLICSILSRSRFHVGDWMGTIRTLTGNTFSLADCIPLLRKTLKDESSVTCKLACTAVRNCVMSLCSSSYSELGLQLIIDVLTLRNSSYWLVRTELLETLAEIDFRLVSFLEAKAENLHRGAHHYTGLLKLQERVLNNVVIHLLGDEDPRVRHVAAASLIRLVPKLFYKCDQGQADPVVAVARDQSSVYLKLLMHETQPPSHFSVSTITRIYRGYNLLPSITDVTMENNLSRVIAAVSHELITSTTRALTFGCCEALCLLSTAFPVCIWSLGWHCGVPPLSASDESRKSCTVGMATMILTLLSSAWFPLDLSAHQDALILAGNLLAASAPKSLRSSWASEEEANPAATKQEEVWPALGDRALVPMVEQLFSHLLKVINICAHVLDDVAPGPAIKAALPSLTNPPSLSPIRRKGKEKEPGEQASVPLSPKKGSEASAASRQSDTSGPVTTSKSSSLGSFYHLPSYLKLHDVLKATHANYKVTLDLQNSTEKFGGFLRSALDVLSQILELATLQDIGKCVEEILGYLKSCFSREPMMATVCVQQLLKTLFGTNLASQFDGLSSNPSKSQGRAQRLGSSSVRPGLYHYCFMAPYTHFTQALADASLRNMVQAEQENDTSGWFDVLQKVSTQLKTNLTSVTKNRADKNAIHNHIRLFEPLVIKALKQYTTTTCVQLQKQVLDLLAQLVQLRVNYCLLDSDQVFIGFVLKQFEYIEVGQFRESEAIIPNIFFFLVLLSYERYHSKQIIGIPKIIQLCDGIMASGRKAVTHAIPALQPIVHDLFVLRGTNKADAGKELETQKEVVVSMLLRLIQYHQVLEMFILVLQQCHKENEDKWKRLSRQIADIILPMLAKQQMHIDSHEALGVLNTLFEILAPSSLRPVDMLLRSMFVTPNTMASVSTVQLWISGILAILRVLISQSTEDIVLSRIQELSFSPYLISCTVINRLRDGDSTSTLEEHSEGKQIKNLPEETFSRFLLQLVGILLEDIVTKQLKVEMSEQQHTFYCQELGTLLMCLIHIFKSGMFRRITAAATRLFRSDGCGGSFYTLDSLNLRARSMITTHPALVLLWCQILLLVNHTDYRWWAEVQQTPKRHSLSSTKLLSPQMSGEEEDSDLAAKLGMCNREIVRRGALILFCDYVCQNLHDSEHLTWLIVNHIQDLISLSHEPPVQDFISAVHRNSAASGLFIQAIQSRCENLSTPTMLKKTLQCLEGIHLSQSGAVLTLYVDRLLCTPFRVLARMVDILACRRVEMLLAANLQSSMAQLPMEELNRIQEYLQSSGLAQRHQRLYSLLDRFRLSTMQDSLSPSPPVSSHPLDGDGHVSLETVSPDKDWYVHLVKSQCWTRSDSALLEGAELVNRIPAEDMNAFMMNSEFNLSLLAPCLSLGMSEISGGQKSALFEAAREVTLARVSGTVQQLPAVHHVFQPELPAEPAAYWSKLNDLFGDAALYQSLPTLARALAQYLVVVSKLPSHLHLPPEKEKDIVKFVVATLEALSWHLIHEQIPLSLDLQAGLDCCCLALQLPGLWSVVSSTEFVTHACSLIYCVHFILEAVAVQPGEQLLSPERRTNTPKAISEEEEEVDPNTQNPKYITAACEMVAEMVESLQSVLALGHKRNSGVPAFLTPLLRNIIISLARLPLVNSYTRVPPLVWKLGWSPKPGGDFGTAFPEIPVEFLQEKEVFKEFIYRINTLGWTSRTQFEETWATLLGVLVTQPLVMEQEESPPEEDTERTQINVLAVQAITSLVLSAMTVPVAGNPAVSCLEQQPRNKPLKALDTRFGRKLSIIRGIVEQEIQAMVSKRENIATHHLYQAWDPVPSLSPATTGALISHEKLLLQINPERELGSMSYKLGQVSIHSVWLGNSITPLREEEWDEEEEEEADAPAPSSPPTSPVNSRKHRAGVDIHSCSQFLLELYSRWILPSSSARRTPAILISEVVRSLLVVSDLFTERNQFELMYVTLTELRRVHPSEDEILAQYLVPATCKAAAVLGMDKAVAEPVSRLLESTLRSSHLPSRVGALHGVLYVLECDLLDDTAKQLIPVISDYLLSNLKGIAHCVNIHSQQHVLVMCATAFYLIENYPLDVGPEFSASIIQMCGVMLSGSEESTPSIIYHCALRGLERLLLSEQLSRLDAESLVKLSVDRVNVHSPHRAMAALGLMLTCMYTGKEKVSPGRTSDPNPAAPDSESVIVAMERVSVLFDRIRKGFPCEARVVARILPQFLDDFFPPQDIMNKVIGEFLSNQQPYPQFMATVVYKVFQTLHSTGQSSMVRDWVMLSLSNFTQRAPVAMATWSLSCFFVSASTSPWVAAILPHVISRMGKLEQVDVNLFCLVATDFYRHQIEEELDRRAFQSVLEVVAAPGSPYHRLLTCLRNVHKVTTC
Pf apPOL inh – Pf-apPOL inhibitors, biochemical, fluorescence; Plasmodium falciparum apicoplast DNA polymerase (apPOL); inhibition, % at 10 µM; Recombinant Pf-apPOL, molecular beacon fluorescence, 1.5 h; actives 0.25% (n = 210,000); AID 1794808, 2022
Numbers without * were called inactive; x = no result shown. Sampled rows, rich in hits. Any-hit rate of the full collection: about 3.5%. No stated cut-off is given here; in the data, active means inhibition above about 50%; inactive means the rest.

SMILES	mHTT-CaM PPI inh	Pf apPOL inh
CCN(C(=O)c1ccc2[nH]c3c(c2c1)CN(C(C)=O)CC3)c1cccc(C)c1	84*	-4
N#Cc1c(SCC(=O)Nc2nncs2)sc2c(O)cc(=O)[nH]c12	54*	x
Nc1nc2ccccc2n1Cc1ccc(Br)cc1	21	-17
COCCC1CCN(C(=O)Cc2cccc(C(F)(F)F)c2)CC1	2	0
Cc1ccccc1C(=O)Nc1cccc(NC(=O)c2cccc([N+](=O)[O-])c2C)c1	10	-11
COc1ccc(C2=NN(CC(=O)NCc3ccccn3)C(=O)CC2)cc1	25	-17
COc1ccc(Nc2nc(-c3ccc(F)cc3F)cs2)cc1	4	-2
O=C(NCC1CCCO1)c1ccccc1C(=O)c1ccc(Cl)cc1 (stereo unspecified)	2	0
O=C(Nc1c(F)c(F)c(F)c(F)c1F)c1ccccc1[N+](=O)[O-]	1	-5
C=CCc1cccc(C=NNC(N)=S)c1O	94*	56*
COCCn1cc2c3c(cccc31)CN(C(=O)c1cc(F)ccc1F)CC2	26	-3
Cc1ccc(-c2csc3nc(C)n(-n4c(C)ccc4C)c(=O)c23)o1	33	-2
CCOc1ccc(N=C2NC(=O)C(CC(=O)Nc3ccc(OC)cc3)S2)cc1 (stereo unspecified)	10	-7
COc1ccc(OCC2CN(C(=O)c3ccc(Cl)cc3)CCO2)cc1 (stereo unspecified)	-3	-1
CC(=O)c1ccc(C(=O)NCCOc2ccccc2)cc1	1	4
Cc1ccc(-c2csc(NC(=O)c3ccc(Br)s3)n2)o1	13	0
O=C(O)c1cc(Cl)ccc1NS(=O)(=O)c1ccc(Br)c2nsnc12	5	1
Cc1ccc(-c2n[nH]c(=O)c3ccccc23)cc1S(=O)(=O)Nn1cnnc1	4	9
COc1cc(/C=C2/C(=O)N(c3ccc(Cl)c(Cl)c3)N=C2C)cc(OC)c1OC	14	-4
COc1ccc(Nc2nc(-c3cccnc3)nc3ccccc23)cc1	54*	-3
Cc1ccc(C)c(NC(=O)N2CCn3cccc3C2Cc2ccccc2)c1 (stereo unspecified)	10	-2
Cc1ccc(C2Oc3ccccc3C3=C2C(c2cccs2)n2ncnc2N3)cc1 (stereo unspecified)	38	-4
Cn1ncc2c(=O)sc(NC(=O)c3ccccc3)nc21	x	3
CC(C)C(=O)NCc1csc(C2CCCN(C(=O)Cc3ccc(F)cc3)C2)n1 (stereo unspecified)	14	-2
CCn1cc2c3c(cccc31)CN(C(=O)C1CC1)CC2	42	-2
SMILES	mHTT-CaM PPI inh	Pf apPOL inh
CC(=NCCN1CCOCC1)c1c(C(F)(F)F)[nH]n(-c2nc3ccccc3s2)c1=O	2	-1
Nc1ccc(-c2nc3ccccc3n2CCOc2ccccc2)cc1	37	11
CCOc1cc(C2C3=C(CCCC3=O)NC3=C2C(=O)CCC3)ccc1OCc1cccc(F)c1	75*	-30
CCCCc1c(C)c(C#N)c2nc3ccccc3n2c1NCCN1CCOCC1	-8	2
CCCCC[C@H](C)N1C[C@H](COCc2ccccc2)Oc2cc(N3CCC[C@@H]3COC)ccc2S1(=O)=O	-9	-4
CN(C)c1ccc(NC(=O)c2ccc(Cn3cc([N+](=O)[O-])cn3)cc2)cc1	75*	-4
CCN(CC)c1ccc(N=Nc2c(O)ccc3ccccc23)cc1	x	-12
CCOc1ccc(C2N(c3ccc(Cl)cc3)C(=O)C3CCCN32)cc1OC (stereo unspecified)	30	-6
Cc1ccccc1N=C1Nc2ccc(Cl)cc2N[C@]12C[C@H]1CCCC(=O)N3CC[C@@H](C2)[C@@H]13	25	3
CC12CC(NC(=O)N1Cc1ccccc1)c1cc(Br)ccc1O2 (stereo unspecified)	10	3
O=C1C2CCCN2C(c2ccc(Cl)cc2)N1c1ccc(F)cc1 (stereo unspecified)	2	2
Cc1cc(C)nc(SCc2cc(=O)c(OC(=O)c3cc4ccccc4o3)co2)n1	92*	2
O=C(Cc1csc(NC(=O)c2ccc(=O)[nH]c2)n1)NCCc1c[nH]c2ccccc12	10	-14
Cc1cc2c(c(=O)[nH]1)C(=O)O/C2=C\c1ccc(C)o1	69*	-3
Cc1c(Cl)cccc1NC(=O)c1ccc(-n2ccnc2)nn1	-2	0
CCc1ccccc1NC(=O)N1CCC(c2cc(N)on2)CC1	2	-2
O=C1c2ccccc2C(=O)N1c1ccc(N2C(=O)c3ccccc3C2=O)c(Cl)c1	20	0
COc1ccc(C2=NN(CN3C(=O)C(=O)c4ccccc43)C(c3ccccc3Cl)C2)cc1 (stereo unspecified)	76*	5
O=C(c1ccc(C(F)(F)F)cc1)N1CCC(n2c(-c3ccoc3)nc3cccnc32)C1 (stereo unspecified)	86*	3
CS(=O)(=O)N(Cc1ccc(Cl)cc1)c1ccc(C(=O)Nc2ccc3c(c2)OCO3)cc1	8	89*
CC12CC3CC(C)(C1)CC(c1ccc(O)cc1)(C3)C2	65*	3
Cc1cc(C)n2nc(SCC(=O)Nc3ccc(C)c(Cl)c3)nc2n1	51*	-9
Cc1cc(C)c(C#N)c(SCc2nnc(-c3ccc(Cl)cc3)o2)n1	-10	-3
CCN1C(=O)CCc2cc(NC(=O)c3ccsc3)ccc21	-3	-10
COc1ccc(C(=O)Nc2ccc(N3CCCC3)cc2)cc1	99*	1
SMILES	mHTT-CaM PPI inh	Pf apPOL inh
COCCNC(=O)C1CCN(Cc2cc3ccccc3n2Cc2ccccc2C)CC1	60*	3
COc1cccc2cc(C(=O)Nc3cccc(F)c3)c(=O)oc12	0	-4
O=[N+]([O-])c1cccc(C2Nc3c(cccc3[N+](=O)[O-])C3C=CCC32)c1 (stereo unspecified)	72*	-6
Cc1cc2c(N3CCCC(C(=O)N4CCN(c5ccccc5)CC4)C3)nccc2s1 (stereo unspecified)	100*	0
CCCCNC(=O)C1CCCN(c2nnc3ccc(Cl)cn23)C1 (stereo unspecified)	-1	-8
COc1ccccc1Nc1nc(-c2sc(N)nc2C)cs1	74*	-1
OCC(CO)(CO)NCC(O)Cn1c2ccc(Cl)cc2c2cc(Cl)ccc21 (stereo unspecified)	68*	1
O=c1[nH]c2ccc(Cl)cc2c(-c2ccccc2)c1N1CCOCC1	x	-18
O=C1C(Nc2ccccc2)=CC(c2ccccc2[N+](=O)[O-])N1c1ccccc1 (stereo unspecified)	66*	1
COc1cc(/C=C2\C(=O)NN(c3ccc(C)c(Cl)c3)C2=O)ccc1OCC#N	4	1
CC(=O)Nc1ccc(C=NNC(=O)c2ccc(C(C)(C)C)cc2)cc1	x	0
COCCn1cc2c3c(cccc31)CN(C(=O)Nc1cc(F)cc(F)c1)CC2	2	0
Cc1ccc(CNC(=O)C2CCN(c3nn4c(=O)c5c(nc4s3)CCCC5)CC2)cc1	89*	3
Cc1c(Cl)cccc1NC(=O)CN(C)S(=O)(=O)c1ccc2[nH]c3c(c2c1)CCCC3	52*	-1
COc1ccc(OC)c(NC(=O)c2c(NC(=O)CN3CCOCC3)sc3c2CCC3)c1	7	-2
COc1ccc2cc(CCNC(=O)C34CC5CC(CC(C5)C3)C4)c(=O)[nH]c2c1	8	-2
CS(=O)(=O)N1CCN(C(=O)c2cc(-c3ccco3)[nH]n2)CC1	-9	0
COc1ccc(Cl)cc1CN1CCN(c2ccc(N3C(=O)CC(C)C3=O)cc2[N+](=O)[O-])CC1 (stereo unspecified)	73*	-17

Source: PubChem
